IDE cell activ: human IDE activators in live cells, primary screen, fluorescence polarization, HEK cells, FAbeta-B substrate | activation, % at 5.96 µM | hit rate 0.073% among 340,000 | FAbeta-B cleavage; 0% vehicle, 100% cell-free pure enzyme wells | Insulin-degrading enzyme (Homo sapiens), P14735;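 active means activation above the mean of all tested compounds plus 3 SD, set per screening campaign, cut at about 17% in these data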
IDE cell inh: human IDE inhibitors in live cells, primary screen, fluorescence polarization, HEK cells, FAbetaB substrate; FAbetaB cleavage; inhibition, % at 5.59 µM; hit rate 0.41% among 320,000; AID 434962, 2010;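 active means percent inhibition above the average of all tested compounds plus 3 SD, set per screening campaign, cut at about 16% in these data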;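 further: IDE supplied by intact live HEK cells; FP after avidin binding of uncleaved biotin substrate so inhibition keeps polarization high; 0% = DMSO wells and 100% = 60 µM reference IDE inhibitor Ii1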
LANA-H2B inh: blockers of LANA interaction with H2A/H2B – biochemical, FP readout, HTS, primary screen; inhibition, % (test concentration not listed); hit rate 0.6% among 320,000; Protein LANA1 (Human herpesvirus 8 type P (isolate GK18)), Q9QR71; cell-free LANA-H2A/H2B peptide, fluorescence polarization; in the data active means inhibition mostly above about 10%, no sharp cut-off; inactive means mostly below about 6.7%
HDAC3 inhib: HDAC3 deacetylase inhibitors, primary screen, biochemical, fluorescence, cell-free homogeneous | AID 2718, 2010 | inhibition, % at 8.3 µM | Histone deacetylase 3 (Homo sapiens), O15379 | recombinant HDAC3, fluorogenic peptide/trypsin coupled | hit rate 0.15% among 320,000; in the data active means inhibition above about 26%, passing the limit was not always enough; inconclusive means no clear call, values can overlap the other calls
Target sequence (O15379 whole entry, looked up): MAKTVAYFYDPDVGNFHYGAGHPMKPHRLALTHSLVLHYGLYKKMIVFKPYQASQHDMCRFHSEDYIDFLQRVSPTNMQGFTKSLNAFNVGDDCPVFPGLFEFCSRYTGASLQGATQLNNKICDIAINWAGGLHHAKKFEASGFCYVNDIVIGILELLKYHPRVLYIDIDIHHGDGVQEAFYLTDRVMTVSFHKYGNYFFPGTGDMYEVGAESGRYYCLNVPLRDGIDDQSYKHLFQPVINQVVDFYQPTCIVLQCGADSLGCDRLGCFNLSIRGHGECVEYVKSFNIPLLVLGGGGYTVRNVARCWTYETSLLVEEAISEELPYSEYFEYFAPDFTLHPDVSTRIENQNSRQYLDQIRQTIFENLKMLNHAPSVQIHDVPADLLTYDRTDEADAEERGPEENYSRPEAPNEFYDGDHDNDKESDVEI
Starred values were filed as active, the others as inactive; ? = inconclusive; / = no result given; + = active, no number. This is a sample that favours compounds with a hit; in the whole collection about 1.1% have one here.

SMILES	IDE cell activ	IDE cell inh	LANA-H2B inh	HDAC3 inhib
N#CC1=C(SCC(N)=O)NC2=C(C(=O)c3ccccc32)C1c1ccc(Cl)cc1 (stereo not drawn)	-1	3	6	3
CC(NC(=O)C(=O)NN=C1CCCCCCCCCCC1)c1ccccc1 (stereo not drawn)	1	1	12*	-1
CC(=O)Nc1ccccc1NC(=O)c1ccccc1	3	5	18	0
COc1ccc(N/C=C/C(=O)c2cc(OC)c(OC)c(OC)c2)cc1	2	2	12*	9
COc1ccc(NC(=O)CN(C)C(=O)/C=C/c2ccc(S(=O)(=O)N3CCCCCC3)cc2)cc1	5	11	110*	-1
O=C(c1ccsc1)N1CCCC(N2CCN(c3cccc(C(F)(F)F)c3)CC2)C1 (stereo not drawn)	2	2	0	0
CC[N+](C)(C)CC/C=C1/c2ccccc2Sc2ccc(Cl)cc21	/	-2	5	-3
O=C(NS(=O)(=O)Nc1ccccc1)C1=C(N2CCCC2)COC1=O	34*	0	2	-5
CSc1cccc(NC(=S)N(CCCN2CCCC2)Cc2cccn2Cc2ccc(Cl)cc2)c1	-4	15	13*	-5
COc1cccc(C(=O)Nc2cccc(-c3ccc4nncn4n3)c2)c1OC	6	2	-9	-2
Cc1cccc(OCC(=O)OC(C)C(=O)Nc2ccc(Cl)cn2)c1 (stereo not drawn)	-1	4	2	0
CC(=O)c1sc(NC(=O)CCCOc2ccc(Cl)cc2)nc1C	-2	1	1	-3
O=C(Oc1ccc(-n2cnnn2)cc1)c1ccco1	3	2	-1	36*
NC(=O)[C@H]1CC2(CC(c3cccc(NC(=O)[C@H]4CCC(=O)N4)c3)=NO2)CN1C(=O)c1cc([N+](=O)[O-])cc([N+](=O)[O-])c1 (stereo partly drawn)	10	1	0	39*
CCOc1ccc(-n2c(SCc3ccc(C#N)cc3)nnc2-c2cccnc2)cc1	-11	15	1	3
Cc1ccc2[nH]c(=O)c(C(c3nnnn3Cc3ccccc3)N3CCc4ccccc43)cc2c1 (stereo not drawn)	-1	-1	-1	0
CCN(CC(=O)Nc1c(F)cccc1F)C(=O)CCc1nc2ccccc2c(=O)[nH]1	-2	8	-2	2
COC(=O)C1=C(C)N(Cc2ccccc2)C(=NCc2cccc(C(F)(F)F)c2)N[C@H]1c1cccc(F)c1	24*	-2	4	16
CSc1nc(-c2ccccc2)nn1C(=O)c1ccccc1	3	1	-7	?
O=C(NCc1ccco1)c1cnn2c1NC(c1ccccc1)CC2C(F)(F)F (stereo not drawn)	6	-5	2	?
O=C(Cn1cc(C(=O)C2CC2)c2ccccc21)Nc1ccc(F)cc1	-2	-1	-4	-12
CC(C)(C)NCC(=O)N/N=C/c1ccc(OCc2ccccc2)cc1	-11	16*	-1	5
Cc1ccc2c(C)c(C(=O)N(Cc3ccc(F)cc3)C3CCS(=O)(=O)C3)oc2c1 (stereo not drawn)	6	1	-1	-1
C/C(=N\NC(=O)c1ccc(-n2cnnn2)cc1)c1ccc(C)cc1	-1	2	-5	7
CCOC(=O)N1CCN(C(=O)/C=C/c2ccc(C(C)(C)C)cc2)CC1	3	2	37*	6
SMILES	IDE cell activ	IDE cell inh	LANA-H2B inh	HDAC3 inhib
CCCCN1C(=O)C(=O)c2cc(Cl)ccc21	0	0	+	1
CN(CCNC(=O)c1ccc(CS(=O)(=O)c2ccc(Br)cc2)o1)CCc1ccccc1	2	-2	19*	3
COc1ccc(OC)c2c1C(=O)c1ccccc1C2=O	/	-7	15	2
O=C(N/N=C/c1ccc(OC(F)F)cc1OC(F)F)c1ccc(Br)cc1	2	3	-2	4
Cc1cc(OC(=O)c2ccccc2)n(CCC#N)n1	-2	8	-5	87*
S=C1NC(c2cccs2)=CC(c2ccc(Br)cc2)N1 (stereo not drawn)	-4	17*	0	4
O=C(Cc1ccccc1[N+](=O)[O-])OCC(=O)N1CCN(c2ccccc2)CC1	-3	3	0	-6
Cc1ccc(C(=O)Nc2ncc3c(n2)CC(c2ccco2)CC3=O)cc1 (stereo not drawn)	3	0	-3	3
Cc1oc2c(C)c3oc(=O)c(CCC(=O)N4C[C@H]5C[C@@H](C4)c4cccc(=O)n4C5)c(C)c3cc2c1C	3	6	35*	-7
CCOC(=O)c1c(CSC(=N)N)n(C)c2cc(Br)c(OC(C)=O)cc12	1	-5	-5	8
O=C(NC(=O)c1ccccc1)C1=C(N2CCCC2)COC1=O	3	-5	5	4
